Reference: PubChem BioAssay (NCATS)
Records with an inconclusive call do not appear. Activity calls are given as the source filed them. Calls follow the shape of the dose curve; as a rule, active = well fitted inhibition curve with a large enough effect; inconclusive = small, poorly fitted or top-dose-only effect; inactive = flat fitted curve, though single readings scatter.

Tested on: not listed separately
Experiment: qHTS Assay for Lipid Storage Modulators (AID 1519)
Conditions: Drosophila S3 cells, BODIPY lipid droplet/cell ratio, laser cytometry; measured here: lipid channel max response; cells loaded with oleic acid
Procedure, shortened: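 Cells seeded at 5,000 per well were treated with compounds over a concentration series and loaded with oleic acid (400 uM, as added). Lipid droplet fluorescence (488 nm excitation, 500-530 nm channel) was read by laser-scanning cytometry and normalized to 20 uM Triacsin C.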

Compared with `CN(C)C(=O)c1ccc(-c2nc(NCc3cccnc3)c3ccccc3n2)cc1`, `CN(C)C(=O)c1ccc(-c2ccc3ncnc(NCc4cccnc4)c3c2)cc1` is lower in max response: 24.6% for the first, 16.7% for the second.

Going from `N#Cc1cccc(NC(=O)N2CC3(CCN(C(=O)c4cccc(F)c4)CC3)C2)c1` to `O=C(Nc1cccc(F)c1)N1CCC2(CC1)CCN(C(=O)c1cc(C(F)(F)F)cc(C(F)(F)F)c1)CC2`, the max response falls from 25.1% to -9.94%.

Compared with `CC(C)NC(=O)N1CCC2(CC1)CCN(C(=O)c1cnccn1)CC2`, `O=C(c1cnccn1)N1CCC2(CCN(Cc3ccncc3)CC2)CC1` is lower in max response: 17.7% for the first, 8.61% for the second.

Going from `Cc1cccc(CNc2cc(-c3cccc(NS(C)(=O)=O)c3)ncn2)c1` to `Cc1cccc(CNc2ccnc(-c3cccc(NS(C)(=O)=O)c3)n2)c1`, the max response rises from -3.48% to -1.23%.

First: COc1ccc(C(=O)N2CCC3(CC2)CN(c2ccccn2)C3)cc1
Second: COc1ccc(NC(=O)N2CC[C@@]3(CCCN(C(=O)c4ccncc4)C3)C2)cc1
The max response of the first is higher: 29.6% for the first, 7.4% for the second.

First: Cc1noc(C)c1-c1nccc(N2CCNCC2)n1
Second: c1ccc2c(N3CCNCC3)nc(-c3ccoc3)nc2c1
The max response of the first is lower: 14.7% for the first, 17.6% for the second.

First: CC[C@@]12CCCN3CCc4c(n(c5ccccc45)C(=O)C1)[C@H]32
Second: CS(=O)(=O)N1CCC2(CCCN(Cc3ccccc3)C2)CC1
The max response of the first is lower: -14% for the first, 13.7% for the second.

Compared with `c1ccc(Nc2ncnc3ccc(-c4cccnc4)cc23)cc1`, `N#Cc1ccccc1-c1ccc2ncnc(NCc3cccs3)c2c1` is higher in max response: -13.8% for the first, -0.129% for the second.

Compared with `CS(=O)(=O)N1CCC[C@@]2(CCN(c3ccncc3)C2)C1`, `O=C(c1csnn1)N1CCC2(CCCN(c3ccncc3)C2)CC1` is higher in max response: -16.3% for the first, -0.685% for the second.

Going from `O=C(c1ccncc1)N1CCC[C@@]2(CCN(c3cccc(-c4ccccc4)c3)C2)C1` to `O=C(Oc1ccccc1)N1CCC2(CCCN(c3ccncc3)C2)CC1`, the max response falls from 13% to 10.6%.

First: N#Cc1ccc(CN2CCCC3(CCN(C(=O)c4cc(C(F)(F)F)cc(C(F)(F)F)c4)CC3)C2)cc1
Second: COc1ccccc1CN1CCC2(CC1)CCN(C(=O)c1cc(C(F)(F)F)cc(C(F)(F)F)c1)CC2
The max response of the first is higher: 26.7% for the first, 1.32% for the second.

First: CN(C)Cc1ccccc1-c1cncnc1NCc1ccccc1
Second: CN(C)Cc1ccccc1-c1ccc2ncnc(NCc3cccs3)c2c1
The max response of the first is higher: 10.2% for the first, 6.51% for the second.

Going from `N#Cc1ccc(CN2CCCC3(CCNCC3)C2)cc1` to `O=C(Nc1ccccc1)N1CCCC2(CCNCC2)C1`, the max response rises from 18.2% to 25%.

Going from `COc1ccccc1CNc1ncncc1-c1ccc(N(C)C)cc1` to `CN(C)Cc1ccccc1-c1ccc2ncnc(NC3CC3)c2c1`, the max response rises from -7.14% to 24.1%.

Going from `O=S(=O)(c1ccccc1)N1CCC2(CCN(c3ccncc3)CC2)CC1` to `CN1CCN(c2nc(-c3cccc(NS(C)(=O)=O)c3)nc3ccccc23)CC1`, the max response falls from 17% to 8.93%.

Compared with `Cc1ccccc1-c1cncnc1N1CCNCC1`, `COc1cccc(-c2nc(N3CCNCC3)c3ccccc3n2)c1` is lower in max response: 18.8% for the first, -11.1% for the second.

Going from `COCC(=O)N1CCC2(CC1)CN(Cc1nccs1)C2` to `COc1ccc(NC(=O)N2CCC3(CC2)CCN(C(=O)c2cc(C(F)(F)F)cc(C(F)(F)F)c2)CC3)cc1`, the max response falls from 13.5% to -1.48%.

Compared with `COc1ccc(Oc2ncc3nc(CCc4ccccc4)c(=O)n(C)c3n2)cc1`, `COCCn1c(=O)c(-c2ccc(F)cc2)nc2cnc(Oc3ccc(OC)cc3)nc21` is lower in max response: 8.21% for the first, -27.4% for the second.

Going from `O=c1c(-c2cc(F)cc(F)c2)nc2cnc(Oc3ccccc3)nc2n1C[C@H]1CCCO1` to `O=c1c(CCc2ccccc2)nc2cnc(N3CCOCC3)nc2n1C[C@H]1CCCO1`, the max response falls from 10.1% to -6.55%.

Compared with `CN1CCN(c2ccnc(-c3ccccc3C(F)(F)F)n2)CC1`, `c1ccc(C(c2ccccc2)N2CC3(CCNCC3)C2)cc1` is higher in max response: -14.8% for the first, 0.5% for the second.

Molecular target: Ubiquitin carboxyl-terminal hydrolase 1 (Homo sapiens) (UniProt O94782)
Experiment: Inhibitors of USP1/UAF1: Pilot qHTS (AID 504865);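 also: rhodamine fluorescence freed from ubiquitin-rhodamine substrate followed over time; top concentration of the series differs between compounds; % is scaled to controls: 0 for no effect and ±100 for the full control effect; nearly all actives have a fitted effect of over 35% in size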
Conditions: purified USP1/UAF1, Ub-rhodamine cleavage fluorescence; series mostly up to 54.9 µM; activity change, negative = inhibition: at the top concentration
Procedure, shortened: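 In 50mM HEPES pH 7.8 containing 0.5mM EDTA, 1mM TCEP, 0.1 mg/ml BSA and 0.01% Tween-20, 1nM USP1/UAF1 is exposed to compound for 15 min, then Ub-Rho (150nM final) is added and fluorescence is read over time.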

Sequence of Ubiquitin carboxyl-terminal hydrolase 1 (Homo sapiens) (O94782 whole entry, looked up): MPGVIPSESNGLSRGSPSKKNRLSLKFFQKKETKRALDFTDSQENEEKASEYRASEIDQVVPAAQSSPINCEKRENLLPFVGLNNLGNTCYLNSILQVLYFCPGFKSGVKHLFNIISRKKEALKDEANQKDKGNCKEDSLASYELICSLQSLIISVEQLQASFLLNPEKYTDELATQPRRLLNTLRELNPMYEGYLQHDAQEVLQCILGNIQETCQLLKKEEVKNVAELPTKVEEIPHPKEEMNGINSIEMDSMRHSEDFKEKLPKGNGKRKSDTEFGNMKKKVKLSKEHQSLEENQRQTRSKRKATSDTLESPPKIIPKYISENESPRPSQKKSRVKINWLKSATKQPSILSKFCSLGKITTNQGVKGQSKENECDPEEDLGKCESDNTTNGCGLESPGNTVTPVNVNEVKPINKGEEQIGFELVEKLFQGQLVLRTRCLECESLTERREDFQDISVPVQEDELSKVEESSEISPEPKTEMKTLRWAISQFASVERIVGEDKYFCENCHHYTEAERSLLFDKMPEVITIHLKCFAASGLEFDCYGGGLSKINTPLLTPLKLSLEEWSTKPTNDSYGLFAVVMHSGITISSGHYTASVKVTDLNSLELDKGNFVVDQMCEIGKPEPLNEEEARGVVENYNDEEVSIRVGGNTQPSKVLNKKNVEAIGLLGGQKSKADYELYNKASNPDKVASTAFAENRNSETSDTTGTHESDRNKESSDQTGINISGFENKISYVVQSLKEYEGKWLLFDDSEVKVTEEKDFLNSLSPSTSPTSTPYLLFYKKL

For `CN(C)C(=O)c1ccc(-c2nc(NCc3cccnc3)c3ccccc3n2)cc1`, the “activity change, negative = inhibition” value was -7.81% [at 114 µM] (inactive).
For `Cc1cccc(CNc2cc(-c3cccc(NS(C)(=O)=O)c3)ncn2)c1`, the “activity change, negative = inhibition” value was -17% [at 114 µM] (inactive).
For `Cc1noc(C)c1-c1nccc(N2CCNCC2)n1`, the “activity change, negative = inhibition” value was -6.63% [at 114 µM] (inactive).
For `CC[C@@]12CCCN3CCc4c(n(c5ccccc45)C(=O)C1)[C@H]32`, the “activity change, negative = inhibition” value was -12.8% (inactive).
With `N#Cc1ccccc1-c1ccc2ncnc(NCc3cccs3)c2c1` the “activity change, negative = inhibition” value was -23.7% (inactive).
For `CN(C)C(=O)c1ccc(-c2ccc3ncnc(NCc4cccnc4)c3c2)cc1`, the “activity change, negative = inhibition” value was -10.6% [at 114 µM] (inactive).
With `CN(C)Cc1ccccc1-c1cncnc1NCc1ccccc1` the “activity change, negative = inhibition” value was -1.56% [at 114 µM] (inactive).
In the case of `CN(C)Cc1ccccc1-c1ccc2ncnc(NC3CC3)c2c1`, the “activity change, negative = inhibition” value was -9.8% [at 114 µM] (inactive).
For `Cc1ccccc1-c1cncnc1N1CCNCC1`, the “activity change, negative = inhibition” value was -8.64% [at 114 µM] (inactive).
With `COc1cccc(-c2nc(N3CCNCC3)c3ccccc3n2)c1` the “activity change, negative = inhibition” value was -10.8% [at 114 µM] (inactive).
With `CN1CCN(c2ccnc(-c3ccccc3C(F)(F)F)n2)CC1` the “activity change, negative = inhibition” value was -12.7% [at 114 µM] (inactive).
With `CN1CCN(c2nc(-c3cccc(NS(C)(=O)=O)c3)nc3ccccc23)CC1` the “activity change, negative = inhibition” value was -15.1% [at 114 µM] (inactive).
For `CN(C)Cc1ccccc1-c1ccc2ncnc(NCc3cccs3)c2c1`, the “activity change, negative = inhibition” value was -11.2% [at 114 µM] (inactive).
